Data taken from ChEMBL document CHEMBL1157539, “Thousands of chemical starting points for antimalarial lead identification” (Nature, 2010).

System: HepG2
Assay: GSK_TCMDC: Percent inhibition of human HepG2 cell line. Test compounds present at 10uM.
Assay type: functional

| SMILES | Inhibition [%] |
| --- | --- |
| COc1cc2c(cc1OCCN1CCC(N3CCCCC3)CC1)N(C(=O)/C=C/c1ccccc1Cl)CC2 | 36 |
| Cc1ccc(Nc2ccnc(Nc3ccc(F)c(Cl)c3)n2)cc1O.Cl | 9 |
| CN1CCCC(CN2CCN(Cc3ccc(-c4cccc(-c5nc6ccccc6[nH]5)c4)cc3)CC2)C1.O=C(O)C(F)(F)F (stereo not given) | 57 |
| CCCc1cc(Cc2cnc(N)nc2N)cc(CC)c1O.Cl | 56 |
| CN(C)c1ccc(CN2CCC(CNC(=O)c3cc(-c4ccccc4Cl)cs3)C2)cc1.O=C(O)C(F)(F)F (stereo not given) | 29 |
| N#CCCN1CCN(Cc2cccc(-c3ccc(-c4nc5ccccc5[nH]4)cc3)c2)CC1.O=C(O)C(F)(F)F | 18 |
| COc1ccc2[nH]c(C)cc(=NN=Cc3ccc(F)cc3)c2c1 | 5 |
| O=C(Nc1ccsc1)Nc1cccc(-c2cccc(-c3nc4cc(C(F)(F)F)ccc4[nH]3)c2)c1 | 76 |
| O=C(Nc1cccc(-c2ccc(-c3nc4cc(C(F)(F)F)ccc4[nH]3)cc2)c1)c1ccoc1 | 76 |
| CCc1c(CCNCCCCCCNCCc2ccc(OC)c(OC)c2C)ccc(OC)c1OC.Cl | 16 |
| O=C(NCCN1CCCC1)c1cccc(-c2ccc(-c3nc4cc(F)ccc4[nH]3)s2)c1 | 51 |
| Nc1nc(N)c2cc(Sc3ccc4ccccc4c3)ccc2n1 | 66 |
| COc1ccc2nccc([C@@H](O)CN3CCC(NCC(=O)Nc4cc(F)cc(F)c4)CC3)c2n1.O=C(O)C(=O)O | 18 |
| COc1cc(CCCOc2c(N)nc(N)nc2N)cc(OC)c1OC | 8 |
| O=C(NC1CCC(N2CCC(Cc3ccc(F)cc3)CC2)CC1)c1cc2ccccc2[nH]1 (stereo not given) | 60 |
| Fc1cc(Cl)ccc1Nc1ccnc2cc(-c3scnc3CNCCN3CCOCC3)ccc12 | 0 |
| FC(F)(F)c1ccc2[nH]c(-c3ccc(-c4cccc(CNCCc5ccncc5)c4)s3)nc2c1.O=C(O)C(F)(F)F | 20 |
| COCCCC1C(=O)OC2CCCC21 (stereo not given) | 0 |
| COc1cc2c(cc1NS(=O)(=O)c1ccc(OCc3ccc(Br)cc3)cc1)CCN(C1CCC1)CC2.Cl | 36 |
| Cc1cc(CNCC2CCC(CNCCCc3ccccc3)CC2)ccc1O (stereo not given) | 25 |

| SMILES | Inhibition [%] |
| --- | --- |
| CCNc1cc(C(=O)N[C@@H](Cc2ccccc2)[C@H](O)CN[C@H](C)c2ccccc2)cc(N2CCCC2=O)c1 | 0 |
| COc1ccc(CNCc2cccc(-c3csc(-c4nc5ccccc5[nH]4)c3)c2)cc1.O=C(O)C(F)(F)F | 17 |
| Cc1csc2nc(-c3ccccn3)nc(Nc3ccncn3)c12.O=C(O)C(F)(F)F | 47 |
| Cc1cc(=NN=CC=Cc2ccccc2)c2ccc(F)cc2[nH]1 | 14 |
| CCOC(=O)CCc1cc(F)c(F)c(OC[C@H](O)CNC(C)(C)C(O)c2ccc3ccccc3c2)c1.Cl (stereo not given in full) | 12 |
| CNc1ccc(CNCc2ccc(-c3ccc(-c4nc5cccc(C)c5[nH]4)s3)cc2)cc1.O=C(O)C(F)(F)F | 29 |
| COc1cc(Nc2nccc(Nc3ccc4c(C)n[nH]c4c3)n2)cc2ccccc12.Cl | 13 |
| CN(C)Cc1ccc2nc(-c3cccc(Cc4cc(Cl)ccc4OCc4ccc(Cl)cc4F)n3)[nH]c2c1.Cl | 43 |
| c1ccc(CN2CCC(Nc3ccc(-c4c[nH]nc4-c4ccccn4)nc3)CC2)cc1 | 1 |
| O=S(=O)(c1cccc(C(F)(F)F)c1)N1CCC(CO)(Cc2cccc(C(F)(F)F)c2)CC1 | 3 |
| CC(Cc1ccc(CN(CC(N)=O)Cc2ccc(CC(C)NCCc3cccc(Cl)c3)cc2)cc1)NCCc1cccc(Cl)c1.O=C(O)C(F)(F)F (stereo not given) | 26 |
| O=C(/C=C/c1ccc(Cl)c(Cl)c1)NCCCCCN1CCCN(C(=S)Nc2ccc(Cl)cc2)CC1 | 7 |
| Oc1ccc2[nH]c(-c3cccc(F)c3)nc2c1CN1CCC(O)(c2ccccc2)CC1 | 21 |
| O=C(O)C(F)(F)F.O=c1[nH]ccc2nc(N[C@@H]3CCNC3)nc(Nc3cccc(S(=O)(=O)N4CCOCC4)c3)c12 | 0 |
| O=C(NCCCCN1CCC(c2ccc3ccccc3c2)CC1)c1ccc(NC(=O)c2ccc(Cl)cc2)cc1 | 24 |
| Cc1ccc(NC(=S)N2CCCN(CCCCCNC(=O)/C=C/c3ccc(Cl)c(Cl)c3)CC2)cc1Cl | 14 |
| CCN(CC)CCN(Cc1ccc(-c2ccc(C(F)(F)F)cc2)cc1)C(=O)Cn1c(SCc2ccc(F)c(F)c2F)nc(=O)c2c1CCC2.O=C(O)C(O)C(O)C(=O)O | 100 |
| O=C(c1ccc([N+](=O)[O-])o1)N1CCC(Cc2ccc(C(F)(F)F)cc2)CC1 | 38 |
| FC(F)(F)c1ccc2[nH]c(-c3ccc(-c4ccc(CNCC5CCCO5)cc4)cc3)nc2c1.O=C(O)C(F)(F)F (stereo not given) | 33 |
| Cc1cc(Nc2ccc(Cl)c(Cl)c2)n2nc(C)nc2n1 | 6 |
